# Source: PubChem BioAssay
# Only some compounds are listed: those with a hit (about 18% of all), similar ones and a draw of the others.
# HepG2 viability = qHTS for Inhibitors of TGF-b: Cytotox Counterscreen; HepG2 CAGA-GFP viability, ATP luminescence, 18 h; Potency, µM (series often up to 46.1 µM), inactives show at the highest dose activity change, negative = cytotoxicity, actives largely listed as cytotoxic; 0.76% of 410,000 active; note: potency is the fitted concentration of half-maximal effect
#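 CellTiter-Glo luminescence gave cytotoxicity after 18 hours at 37 degrees C. The cells were HepG2 CAGA-GFP in 1% FBS DMEM, stimulated with 500 pg/mL TGF-beta after compound addition. %Activity was normalised to no-cell wells (complete cell-killing) and DMSO (no toxicity), and curves were fitted and classified.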
# TDP1 block = qHTS Assay for Inhibitors of Tyrosyl-DNA Phosphodiesterase (TDP1) | Tyrosyl-DNA phosphodiesterase 1 (Homo sapiens), Q9NUW8 | AID 485290, 2010 | recombinant TDP1, AlphaScreen DNA substrate cleavage | 0.28% of 350,000 active | Potency, µM (highest dose often 130 µM), inactives show at the highest dose activity change, negative = inhibition, hits mostly inhibitors; note: potency is the fitted concentration of half-maximal effect; % is set by controls: 0 for no effect and ±100 for the full control effect; nearly all actives have a fitted effect of over 40% in size
# Target sequence (Q9NUW8 whole entry, looked up): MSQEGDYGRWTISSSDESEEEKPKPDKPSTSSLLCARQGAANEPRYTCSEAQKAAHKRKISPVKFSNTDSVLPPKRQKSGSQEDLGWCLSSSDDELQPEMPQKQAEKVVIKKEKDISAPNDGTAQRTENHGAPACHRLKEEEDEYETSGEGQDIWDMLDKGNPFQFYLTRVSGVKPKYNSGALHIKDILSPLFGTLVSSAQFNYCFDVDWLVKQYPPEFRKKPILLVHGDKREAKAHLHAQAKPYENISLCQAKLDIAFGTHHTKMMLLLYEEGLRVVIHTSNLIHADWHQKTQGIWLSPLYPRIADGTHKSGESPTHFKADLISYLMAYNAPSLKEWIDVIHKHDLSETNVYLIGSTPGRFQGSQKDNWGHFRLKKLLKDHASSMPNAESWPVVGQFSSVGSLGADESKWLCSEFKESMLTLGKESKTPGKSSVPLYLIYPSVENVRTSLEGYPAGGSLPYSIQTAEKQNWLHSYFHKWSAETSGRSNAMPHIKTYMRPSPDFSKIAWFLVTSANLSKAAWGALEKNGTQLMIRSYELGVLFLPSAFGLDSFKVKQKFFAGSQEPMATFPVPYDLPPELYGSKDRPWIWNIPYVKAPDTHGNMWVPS
#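 Recombinant human Tdp1 (E. coli-expressed, 1 nM final) preincubated with compounds 15 min at room temperature, then 5'-biotin/3'-phosphotyrosine-FITC DNA substrate (15 nM final) added for 5 min. AlphaScreen beads (10 ug/ml final) added 10 min; cleavage lowers signal.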
# DT40 TDP1 CPT = qHTS for Inhibitors of human tyrosyl-DNA phosphodiesterase 1 (TDP1): qHTS in cells in presence of CPT; 12% of 420,000 active; chicken DT40 Tdp1-/-;hTDP1 cells + 20 nM CPT, ATP luminescence, 48 h; Potency, µM (top dose mostly 46.2 µM), for the others: top-dose activity change, negative = growth inhibition, usual class: inhibitors; AID 686979, 2013; note: potency is the fitted concentration of half-maximal effect; % is set by controls: 0 for no effect and ±100 for the full control effect; nearly all actives have a fitted effect of over 55% in size
#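 Chicken DT40 Tdp1-/- cells stably complemented with human TDP1 were seeded at 400 cells/well in medium containing 20 nM camptothecin, exposed to pin-transferred compounds, and grown at 37 °C for at least 48 hr. Viability was read as ATP luminescence.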
# TGFb SMAD3 inh = qHTS for Inhibitors of TGF-b; HepG2 CAGA-GFP TGF-b/SMAD3 reporter, GFP fluorescence, 18 h; TGF-beta stimulated, 500 pg/mL final; 1.2% of 410,000 active; Potency, µM (doses to about 46.1 µM), for the others: at the highest dose activity, negative = inhibition, hits mostly inhibitors; AID 588855, 2011; note: potency is the fitted concentration of half-maximal effect; % is set by controls: 0 for no effect and ±100 for the full control effect; nearly all actives have a fitted effect of over 65% in size
#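 Using HEPG2 CAGA-GFP reporter cells at 1000 cells/well, we pinned test compounds, stimulated with recombinant TGF-beta (500 pg/mL final) and measured total well GFP after 18 h.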
# DT40 TDP1 no CPT = qHTS for Inhibitors of human tyrosyl-DNA phosphodiesterase 1 (TDP1): qHTS in cells in absence of CPT | DT40 Tdp1-/- hTDP1 cells, no CPT, ATP luminescence, 48 h | Potency, µM (highest dose often 46.2 µM), inactives show top-dose activity change, negative = growth inhibition, usual class: inhibitors | 15% of 420,000 active; note: potency is the fitted concentration of half-maximal effect; % is set by controls: 0 for no effect and ±100 for the full control effect; nearly all actives have a fitted effect of over 55% in size
#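 DT40 Tdp1-/-;hTDP1 cells, no CPT (DMSO vehicle only), 400 cells/well; compounds pin-transferred; ≥48 hr, 37 °C; CellTiter-Glo 30 min RT dark, luminescence read.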
# IL-1B inflam inh = qHTS for Inhibitors of Inflammasome Signaling: IL-1-beta AlphaLISA Primary Screen; 4.7% of 360,000 active; activity change, % at 57.5 µM; THP-1 LPS/ATP IL-1B secretion, AlphaLISA, 16 h; active compounds read low; in the data active = activity change below about -50%; inconclusive = mostly about -30% to -49%; note: % is set by controls: 0 for no effect and ±100 for the full control effect
#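 THP-1 cells pretreated 1 hr with compounds (up to 57.5 uM final), then stimulated with LPS (250 ng/mL final) plus ATP (1.25 mM final); secreted IL-1B measured by AlphaLISA after 16 hr, decreased signal indicating inhibition.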
# * = called active by the depositor; ? = inconclusive; . = not tested or not shown; [ ] = dose if it differs, or a comment. Unless noted, calls come from the whole dose curve; as a rule, active = well fitted curve in the direction sought with a large enough effect; inconclusive = small, poorly fitted or top-dose-only effect, or another doubt; inactive = no such curve, though single readings can be large; an effect the other way counts as inactive or inconclusive.
SMILES,HepG2 viability,TDP1 block,DT40 TDP1 CPT,TGFb SMAD3 inh,DT40 TDP1 no CPT,IL-1B inflam inh
Cc1ccnc(N2CCCC(C(=O)Nc3ccc(C)c(C)c3)C2)n1 (centres undefined),-5.9%,.,9.2µM*,0.8%,?,21.4
Cc1ccc(C(=O)Nc2cccc(C(F)(F)F)c2)cc1Nc1cncnc1,-33.9%,.,?,?,14.6µM*,68.0
COC(=O)N(C)C[C@@H]1OCc2cnnn2CCCC(=O)N([C@H](C)CO)C[C@H]1C,-7.4%,.,-2.4%,10.3%,-25.4%,39.2
CSc1cccc(NC(=O)C2CCN(c3ncnc4c3nc3n4CCCCC3)CC2)c1,-21.8%,6.2%,?,-18.4%,-55.6%,.
COc1ccc(C(=O)OCC(=O)NC2CCCCCC2)cc1OC,-45.6%,0.6%,-23.5%,-2.3%,-11.0%,13.2
CN(CC(=O)NC(=O)NCc1ccccc1)CC(=O)Nc1ccc(Cl)c(Cl)c1,-22.8%,-2.5%,25.9µM*,?,?,-7.7
O=C(Nc1ccc2oc(-c3ccccc3F)nc2c1)c1ccc2c(c1)OCCO2,-54.1%,0.5%,10.3µM*,?,14.6µM*,-53.7*
Cc1cc(=O)c2cc(C(=O)c3ccccc3)ccc2[nH]1,-2.5%,.,-28.8%,-4.4%,?,-14.9
CC1(C)CC(C#N)(N2CCOCC2)CCO1 (centres undefined),0.7%,-4.1%,2.91µM*,?,?,15.5
COc1ccccc1Nc1c2c(nc3ccc(NC(=O)c4ccc(OC)c(OC)c4)cc13)CCCC2,22.4µM*,5.9%,23.1µM*,?,14.6µM*,.
Clc1ccc(C2=C3CCCCn4c(-c5ccccc5)c[n+](c43)C2)cc1,-6.0%,10.5%,?,-7.2%,?,-16.6
Cc1cccc(OCC(=O)N/N=C/c2cc([N+](=O)[O-])ccc2N2CCOCC2)c1,2.7%,7.8%,20.6µM*,?,18.4µM*,9.6
O=C(c1ccc2c(c1)N(Cc1cccc(Cl)c1)C(=O)c1ccccc1S2(=O)=O)N1CCCCC1,-20.5%,0.9%,16.4µM*,-2.7%,?,.
CCOC(=O)C1CCN(C(=O)COC(=O)C23CC4CC(CC(C4)C2)C3)CC1,-20.1%,-0.6%,?,-16.8%,?,0.0
CN1CCN(C(=O)CCN2C(=O)S/C(=C/c3ccc(Cl)cc3)C2=O)CC1,-23.9%,3.6%,13µM*,-17.0%,13µM*,0.0
Cn1cccc1C(=O)C(=O)Nc1cc(Cl)cc(Cl)c1,-16.7%,-5.3%,16.4µM*,-30.4%,14.6µM*,1.0
O=C(NCc1nc2ccccc2[nH]1)C1=C[C@@H](c2ccc(Br)cc2)C[C@@H](OCc2ccc(CO)cc2)O1,-57.2%,5.1%,9.2µM*,12.6µM*,18.4µM*,0.0
COc1ccc(CSc2nc3ccncc3n2CC(=O)Nc2cc(C)cc(C)c2)cc1,-29.4%,7.6%,?,?,16.4µM*,.
CCC(C)(C)NC(=O)C(c1ccc(F)cc1)N(Cc1ccccc1)C(=O)c1cnccn1 (centres undefined),-19.4%,5.8%,-20.0%,1.4%,-29.0%,-6.5
CCOc1ccc(Nc2ncnc3c2cnn3-c2ccc(F)cc2)cc1,-25.5%,10.4%,-19.4%,-3.3%,-24.9%,.
O=S(=O)(c1cnc(Cl)c(Br)c1)N1CCc2ccccc21,-40.0%,1.2%,16.4µM*,?,?,-102.9*
Cc1ccc2c(=O)cc(CSc3ncn[nH]3)[nH]c2c1C,-1.6%,5.4%,?,-6.3%,?,.
O=C(NCc1ccc(Cl)cc1Cl)C1CCN(S(=O)(=O)c2ccc3c(c2)OCCCO3)CC1,-26.0%,-1.4%,20.6µM*,0.0%,?,-6.4
CCOc1ccc(CCNC(=O)c2nn(C)c3c2CS(=O)(=O)c2ccccc2-3)cc1,-5.5%,2.3%,?,3.5%,3.66µM*,-2.9
CC(=O)N1CCOc2ccc(S(=O)(=O)NCC3CCC(C(=O)Nc4ccc(C)cn4)CC3)cc21 (centres undefined),-21.8%,1.8%,14.6µM*,-28.4%,13µM*,-7.8
SMILES,HepG2 viability,TDP1 block,DT40 TDP1 CPT,TGFb SMAD3 inh,DT40 TDP1 no CPT,IL-1B inflam inh
CN(C)/C=C/C(=O)c1ccn(S(=O)(=O)c2ccccc2)c1,-34.9%,.,-26.7%,-14.7%,16.7%,0.0
COc1cc2ncnc(N3CCN(C(=O)Nc4ccc(Oc5ccccc5)cc4)CC3)c2cc1OC,0.6%,.,11.2µM*,10µM*,11.2µM*,.
CC(C)=CCC/C(C)=C/CC/C(C)=C/CCC(=O)OC/C=C(\C)CCC=C(C)C,.,.,-3.4%,.,-12.6%,.
Clc1ccc(-c2nc3ccccc3nc2-c2ccccc2)cc1,2.7%,-5.3%,?,10.6%,20.6µM*,-10.8
FC(F)(F)c1cc(Cl)c2nc(-c3ccccc3)c(Cc3ccsc3)n2c1,.,.,-17.1%,.,-16.3%,10.4
O=c1c2ccccc2nnn1CSc1nnc(C2COc3ccccc3O2)n1-c1ccccc1 (centres undefined),-2.5%,5.8%,20.6µM*,6.1%,?,13.2
CCN(CC)CCN(CC(=O)Nc1c(C)cc(C)cc1C)C(=O)c1ccccc1,-5.7%,.,-16.5%,-7.3%,3.1%,-68.4*
CC(C)c1ccc(N(CCc2ccccn2)C(=O)C(C)(C)C)cc1,10.8%,.,16.4µM*,5.7%,14.6µM*,5.8
CCN1C(Nc2ccccc2)=NC[C@@H]1Cc1ccccc1,1.5%,.,?,?,-23.0%,-1.6
Cc1cc2cc(CNC(=S)Nc3ccc(OC(F)(F)F)cc3)ccc2n1C,-34.3%,5.5%,?,-31.2%,?,11.1
O=C(CC1C(=O)OCCN1Cc1ccccc1)Nc1cccc(Cl)c1 (centres undefined),-7.6%,4.5%,?,-8.5%,-23.6%,.
COc1ccccc1-c1cccc(-c2nc(C(=O)N3CCCCC3)cc3c2[C@@H](CCO)N(S(=O)C(C)(C)C)C3)c1 (some centres undefined),-30.7%,.,-0.3%,?,?,-10.5
CCc1ccc(C2c3[nH]c4ccccc4c3CCN2C(=O)c2ccc(=O)n(C)n2)cc1 (centres undefined),-20.4%,6.1%,?,-26.9%,?,29.8
Oc1c(N=NC(=S)Nc2ccccc2F)c2ccccc2n1Cc1ccccc1F,-10.3%,10.8%,16.4µM*,-3.8%,7.31µM*,0.0
